# Compounds without any hit were thinned out: in the full panel of roughly 83,000, 20% have a hit.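 Activity criterion: percent growth below 10, measured after cells in 96-well plates were exposed to a single compound concentration for 48 hours.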 Unmarked numbers belong to inactive results. Active and inactive are the calls of the source.
# Experiments:
# Experiment in all cases: NCI-60 one-dose screen, 48 h (100 = growth as untreated, 0 = no growth, -100 = all killed)
# Settings in all cases: 10 µM unless noted
# SR leukemia = test system: SR leukemia
# RPMI-8226 leukemia = test system: RPMI-8226 leukemia
# OVCAR-5 ovarian = test system: OVCAR-5 ovarian
# OVCAR-4 ovarian = test system: OVCAR-4 ovarian
# SK-OV-3 ovarian = test system: SK-OV-3 ovarian
# IGROV1 ovarian = test system: IGROV1 ovarian
# OVCAR-3 ovarian = test system: OVCAR-3 ovarian
# HS 578T breast = test system: HS 578T breast
# NCI/ADR-RES ovarian = test system: NCI/ADR-RES ovarian
# OVCAR-8 ovarian = test system: OVCAR-8 ovarian
Compound,growth (SR leukemia),growth (RPMI-8226 leukemia),growth (OVCAR-5 ovarian),growth (OVCAR-4 ovarian),growth (SK-OV-3 ovarian),growth (IGROV1 ovarian),growth (OVCAR-3 ovarian),growth (HS 578T breast),growth (NCI/ADR-RES ovarian),growth (OVCAR-8 ovarian)
O=C(O)c1ccc2c(c1)C(=O)N(Cc1ccccc1)C2=O,101%,95.5%,105%,114%,106%,106%,103%,99.7%,98%,–
COCCCN1CC(O)=C(c2nc(-c3ccc(C)cc3)cs2)C1=N,109%,–,97.6%,150%,120%,54.4%,112%,102%,106%,95.2%
CCNC(=O)Oc1ccc(/C(=C(\C)c2ccccc2)c2ccc(OCCCN(C)C)cc2)cc1,10.2%,–,81.4%,84.4%,80.7%,87.5%,85.3%,57%,81.6%,86.5%
COc1cccc(-c2ccc3c(c2)NC(=O)/C3=C\c2ccc[nH]2)c1,8.43% (active),–,53.2%,54.7%,58.9%,29.7%,12.7%,56.4%,40.4%,74.2%
CC(=O)O[C@@H]1C2CCC3C(CC[C@@]4(C)C3CC[C@@H]4C(C)N(C)C)[C@@]2(C)CC[C@@H]1NC(=O)C=C(C)C (some centres not stated),-34.5% (active),–,83.8%,-19.5% (active),65.4%,37.8%,0.951% (active),16%,37.6%,44.3%
CCCCCCOc1ccc(/C=N/Nc2cc(C)nc3ccc(Cl)cc23)cc1,-7.39% (active),–,26.5%,-58.1% (active),90.2%,-79% (active),-97% (active),28.5%,-27.8% (active),-36.4% (active)
COc1cc(-c2n/c(=C\c3c(O)[nH]c4ccc(Cl)cc34)cc3c2=Nc2ccccc2-3)ccc1F,7.25% (active),–,74%,-56.9% (active),-14.7% (active),-18% (active),-14.6% (active),14.8%,47%,-50.7% (active)
Cc1ccc(C(=O)/C(=C/c2ccc([N+](=O)[O-])cc2)SCc2ccc(Cl)cc2)cc1,11.4%,-32.7% (active),85.1%,58.8%,101%,74.7%,47.6%,88.2%,72%,–
CCCOc1ccc(/C=N/Nc2cc(C)nc3ccc(Cl)cc23)cc1,-35.5% (active),–,96.3%,48.5%,89.1%,42.1%,-27.5% (active),89%,82.4%,-44.6% (active)
O=C(CCN1CCCC1)Nc1ccc2c(NCCCc3ccccc3)c3ccccc3nc2c1,-22.3% (active),–,32.1%,-18.6% (active),13%,11.7%,-70.7% (active),27.4%,91.2%,9.97% (active)
NC(=NCc1ccccc1)C(N=Nc1ccccc1)C(=O)NCc1ccccc1 (configuration not stated),19.1%,–,100%,76.5%,95.6%,81.5%,88.8%,64%,50.2%,31.1%
CCCCCC(=O)Oc1ccc(/C(=C(/C)Cc2ccc(OC)cc2)c2ccc(OCCCN(C)C)cc2)cc1,10.9%,–,96.4%,71.4%,81.5%,63.9%,86.5%,59.9%,88.2%,96.2%
C=C1C(=O)O[C@H]2[C@H]1CC/C(CNC(=O)/C=C/c1ccccc1)=C\CC[C@@]1(C)O[C@@H]21,6.13% (active),–,-21.6% (active),38.5%,109%,-16.9% (active),-85.1% (active),28.6%,69.1%,5.85% (active)
O=C(CCN1CCCC1)c1ccc([N+](=O)[O-])cc1,98%,–,102%,102%,101%,105%,104%,112%,100%,101%
Cn1ccnc1C(=O)/C=C/c1ccc(CC(=O)Nc2ccc(Cl)cc2)cc1,6.73% (active),–,22.9%,36.9%,58.7%,13%,4.49% (active),8.18% (active),10.8%,-27.7% (active)
O=[N+]([O-])c1cc(Br)c2cccc3c2c1CC3,93.3%,–,99.4%,104%,114%,111%,108%,130%,114%,97%
CC(Sc1nc2sc3c(c2c(=O)n1-c1ccc(Cl)cc1)CCCC3)C(=O)Nc1nc(-c2ccc(Br)cc2)cs1 (configuration not stated),97.6%,–,93.9%,109%,96.6%,96%,114%,112%,95.6%,103%
COc1ccc2c(c1)C(=O)CC(c1ccccc1OC)O2 (configuration not stated),89.3%,–,108%,102%,104%,79.3%,117%,101%,86%,100%
O=C(CCN1CCCC1)Nc1ccc2c(NCCc3ccccc3)c3ccccc3nc2c1,-16.1% (active),–,7.44% (active),-24.6% (active),-6.92% (active),-6.54% (active),-37.8% (active),-25.1% (active),71.5%,3.23% (active)
O=S(=O)(NCCNc1nccc(-c2c(-c3cccc(O)c3)nc3occn23)n1)c1cccc(F)c1,84.7%,–,128%,121%,91.8%,50.5%,94.7%,101%,107%,89.9%
COc1ccc(CCn2cncc2-c2c[nH]c3ccccc23)cc1,93.3%,–,90.2%,79.4%,87.7%,56.4%,88.4%,78.2%,87.6%,93.5%
O=C(/C(=C/c1ccc([N+](=O)[O-])cc1)SCc1ccc(F)cc1)c1ccc(F)cc1,6.69% (active),–,97.9%,73.2%,103%,78%,82.9%,89.2%,77.1%,93.1%
CCOC(=O)C1=C(C)NC(SCc2cc(=O)oc3ccc(F)cc23)=N[C@@H]1c1cccc2ccccc12,83.5%,–,119%,102%,92.5%,99.4%,92.4%,106%,98.7%,89.5%
O=S(=O)(NCCCNc1nccc(-c2c(-c3cccc(F)c3)nc3sccn23)n1)c1cccc2ccccc12,62%,–,80.9%,40.2%,65.8%,22.3%,68.7%,55.9%,47.1%,38.5%
O=C(c1nc2ccccc2[nH]1)C1C(c2ccc(Br)cc2)C2CC3CCCC[C@H]3N2[C@@]12C(=O)Nc1cc(Cl)ccc12 (some centres not stated),31.3%,–,46.8%,34.7%,67.6%,28.8%,34.3%,66.8%,46.7%,58.5%
C#CCNC(=O)c1cccc2c1cc(C)n2-c1nc2c(c(NCc3ccccc3)n1)CCCC2,6.53% (active),–,8.62% (active),-11.8% (active),2.45% (active),-21.7% (active),-61.2% (active),8.06% (active),1.28% (active),12.8%
COc1cc2nc(-c3ccc(C(F)(F)F)cc3)cc(OCCN3CCCCC3)c2cc1OC,19.2%,–,58.4%,81.8%,83.7%,46.5%,89.7%,74.7%,63.1%,78.2%
C=C1C(=O)O[C@H]2[C@H]1CC/C(CNC(=O)C(C)c1ccc(CC(C)C)cc1)=C\CC[C@@]1(C)O[C@@H]21 (some centres not stated),–,-21% (active),57.3%,29.3%,88.1%,-36% (active),-87.9% (active),25.4%,55.3%,-32.5% (active)
